# Where a name gives a salt, the structure may show the parent alone.
# Test system: MDA-MB-468
# Test: phospho-S6 immunofluorescence (DAPI-normalised), per-plate z-score; higher = higher phospho-S6 signal (less pathway suppression)
# Conditions: co-treatment: vehicle; 24 h
# Experimental: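 GPCR-targeted compound library (MedChemExpress HY-L006) tested on MDA-MB-468 PTEN-null TNBC cells in 384-well plates at 0.1, 1 or 10 uM, combined with vehicle, GDC0941 450 nM or lapatinib 1 uM, for 24 h. Phospho-S6 (S240/244) immunofluorescence normalised to DAPI and expressed as a per-plate z-score; values are the mean of biological triplicates.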
row,SMILES,phospho-S6 immunofluorescence (z-score)
1,CN(C)C(=O)CCSC(SCCC(=O)O)c1cccc(/C=C/c2ccc3ccc(Cl)cc3n2)c1 (configuration not stated) [MK-571 (sodium salt)] (compound 10 µM),1.28
2,COc1ccc(CCN2CCN(CCCc3ccccc3)CC2)cc1OC [SA4503 (dihydrochloride)] (compound 10 µM),-0.47
3,Cc1c(Cc2ccc3ccccc3n2)c2cc(F)ccc2n1CC(=O)O (compound 10 µM),0.58
4,O=C(O)CCc1ccc(NCc2cccc(Oc3ccccc3)c2)cc1 (compound 10 µM),1.24
5,COc1ccc2c(c1OC)C(=O)O[C@@H]2[C@H]1c2c(cc3c(c2OC)OCO3)CCN1C [Noscapine] (compound 10 µM),0.47
6,C[C@H](Nc1cc(NS(=O)(=O)N2CCC2)nc(SCc2cccc(F)c2F)n1)[C@@H](O)CO (compound 10 µM),-0.77
7,CCNC1(C(N)=O)CCN(c2ncnc3c2nc(-c2ccccc2Cl)n3-c2ccc(Cl)cc2)CC1 [Otenabant] (compound 10 µM),-0.02
8,CCCN[C@@H]1CCc2nc(N)sc2C1 [Dexpramipexole (dihydrochloride)] (compound 10 µM),0.4
9,CC(C)C[C@H](NC(=O)CNC(=O)[C@H](Cc1ccc(O)cc1)NC(=O)[C@H](CO)NC(=O)[C@H](Cc1c[nH]c2ccccc12)NC(=O)[C@H](Cc1cnc[nH]1)NC(=O)[C@@H]1CCC(=O)N1)C(=O)N[C@@H](CCCNC(=N)N)C(=O)N1CCC[C@H]1C(=O)NCC(N)=O [Gonadorelin (acetate)] (compound 10 µM),0.07
10,CC(=O)Oc1cc(C(C)C)c(OCCN(C)C)cc1C [Moxisylyte (hydrochloride)] (compound 10 µM),-1.23
11,CCOC(=O)N1CCC(=C2c3ccc(Cl)cc3CCc3cccnc32)CC1 [Loratadine] (compound 10 µM),-1.25
12,C[C@]12CCC(=O)C=C1CC[C@@H]1[C@@H]2CC[C@@]2(C)[C@H]1CC[C@]2(O)C(=O)CO [Cortodoxone] (compound 10 µM),-0.43
13,CCC/N=C1\S/C(=C\c2ccc(OC[C@H](O)CO)c(Cl)c2)C(=O)N1c1ccccc1C [Ponesimod] (compound 10 µM),1.07
14,CC(C)COc1ccc(CNC(=O)N(Cc2ccc(F)cc2)C2CCN(C)CC2)cc1 [Pimavanserin tartrate] (compound 10 µM),-5.03
15,COc1ccccc1N1CCN(CCN(C(=O)C2CCCCC2)c2ccccn2)CC1 (compound 10 µM),-0.79
16,CN1CCN(CCCN2c3ccccc3Sc3ccc(C(F)(F)F)cc32)CC1 [Trifluoperazine (dihydrochloride)] (compound 10 µM),-4.02
17,Cc1nc(C#Cc2cccnc2)cs1 [MTEP (hydrochloride)] (compound 10 µM),-0.75
18,COc1ccc(S(=O)(=O)Nc2c(C)cc(C)cc2C)cc1 (compound 10 µM),-1.05
19,COc1ccc(/C=C/C(=O)Nc2ccccc2C(=O)O)cc1OC [Tranilast (trans-)] (compound 10 µM),0.65

row,SMILES,phospho-S6 immunofluorescence (z-score)
1,Oc1ccc(C2CNCCc3c2cc(O)c(O)c3Cl)cc1 (configuration not stated) [Fenoldopam (mesylate)] (compound 10 µM),0.83
2,C[C@@H](O)[C@@H]1NC(=O)[C@H](CCCCN)NC(=O)[C@@H](Cc2c[nH]c3ccccc23)NC(=O)[C@H](Cc2ccccc2)NC(=O)[C@@H](NC(=O)[C@H](N)Cc2ccccc2)CSSC[C@@H](C(=O)N[C@H](CO)[C@@H](C)O)NC1=O [Octreotide (acetate)] (compound 10 µM),-0.73
3,CN(C)CCC=C1c2ccccc2C=Cc2ccccc21 [Cyclobenzaprine (hydrochloride)] (compound 10 µM),-0.18
4,CN(C)[C@@H]1CCc2[nH]c3ccc(NC(=O)c4ccc(F)cc4)cc3c2C1 (compound 10 µM),-0.54
5,CN(C)N(C)C(=O)[C@@]1(Cc2ccccc2)CCCN(C(=O)[C@@H](Cc2c[nH]c3ccccc23)NC(=O)C(C)(C)N)C1 [Anamorelin (hydrochloride)] (compound 10 µM),-0.1
6,CCCC(=O)Nc1ccc(OCC(O)CNC(C)C)c(C(C)=O)c1 (configuration not stated) [Acebutolol (hydrochloride)] (compound 10 µM),-0.08
7,CC(C)C[C@H](NC(=O)[C@@H](COC(C)(C)C)NC(=O)[C@H](Cc1ccc(O)cc1)NC(=O)[C@H](CO)NC(=O)[C@H](Cc1c[nH]c2ccccc12)NC(=O)[C@H](Cc1cnc[nH]1)NC(=O)[C@@H]1CCC(=O)N1)C(=O)N[C@@H](CCCNC(=N)N)C(=O)N1CCC[C@H]1C(=O)NNC(N)=O [Goserelin (acetate)] (compound 10 µM),0.21
8,CC1OC2(CS1)CN1CCC2CC1 (configuration not stated) [Cevimeline (hydrochloride hemihydrate)] (compound 10 µM),0.89
9,CC(=O)[C@H]1CC[C@H]2[C@@H]3CC=C4C[C@@H](O)CC[C@]4(C)[C@H]3CC[C@]12C [Pregnenolone] (compound 10 µM),0.85
10,CCN(CC)CC#CCOC(=O)C(O)(c1ccccc1)C1CCCCC1 (configuration not stated) [Oxybutynin] (compound 10 µM),-0.04
11,CN1CCN(C2=Nc3ccccc3Oc3ccc(Cl)cc32)CC1 [Loxapine] (compound 10 µM),0.95
12,NCCCC[C@H](NC(=O)[C@@H]1CCCN1C(=O)[C@@H]1CSSC[C@H](NC(=O)CNC(=O)CNC(=O)CN)C(=O)N[C@@H](Cc2ccc(O)cc2)C(=O)N[C@@H](Cc2ccccc2)C(=O)N[C@@H](CCC(N)=O)C(=O)N[C@@H](CC(N)=O)C(=O)N1)C(=O)NCC(N)=O [Terlipressin] (compound 10 µM),0.08
13,CCOC(=O)N1CCC(NCCNC(=O)c2ccccc2C)CC1 (compound 10 µM),1.13
14,N=C(N)NCCC[C@@H](NC(=O)[C@@H]1CCCN1C(=O)[C@@H]1CSSCCC(=O)N[C@@H](Cc2ccc(O)cc2)C(=O)N[C@@H](Cc2ccccc2)C(=O)N[C@@H](CCC(N)=O)C(=O)N[C@@H](CC(N)=O)C(=O)N1)C(=O)NCC(N)=O [Desmopressin (Acetate)] (compound 10 µM),-0.41
15,COc1ccc(C2CC(c3ccccc3)=NN2c2ccc(S(N)(=O)=O)cc2)cc1 (configuration not stated) (compound 10 µM),-6.71
16,CN(C)CCC(c1ccccc1)c1ccccn1 (configuration not stated) [Pheniramine (Maleate)] (compound 10 µM),-0.37
17,OC(CCCN1CCCCC1)(c1ccccc1)c1ccccc1 [Diphenidol (hydrochloride)] (compound 10 µM),0.38
18,C/C(=N\NC(=O)C(NC(=O)c1ccccc1)c1n[nH]c(=O)c2ccccc12)c1cccc(Br)c1 (configuration not stated) (compound 10 µM),0.95
